Screens as filed in PubChem BioAssay.
PNC assembly inh – inhibitors of perinucleolar compartment assembly; AID 2417; PC3M PTB-GFP, PNC prevalence imaging, 16 h; active compounds read low; activity change (PNC), negative = inhibition, % at 10 µM; 3.1% of 140,000 active;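 active means readout at or below -70, meaning at least 70% loss of cells showing the perinucleolar compartment, a nuclear body marking cancer cells; inconclusive means readout between -30 and a set limit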;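 further: plate controls were DMSO wells for no effect and camptothecin positive control wells for full effect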
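PC3M cells stably expressing PTB-GFP, 750–1000 cells/well, treated 16 h at 37 °C with compound (23 nl of library stock), in duplicate. After paraformaldehyde fixation and Hoechst stain, imaged at 20x; PNC prevalence scored by image analysis.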
NPSR antagonist – blocks cAMP signaling of the human neuropeptide S receptor | 1% of 220,000 active | Potency, µM (highest dose often 38.3 µM), for the others: top-dose activity change, negative = inhibition, usual class: inhibitors | AID 1461 | CHO-NPSR cells, cAMP TR-FRET, antagonist mode; further: potency means the concentration at half of the fitted maximal effect; nearly all actives have a fitted effect of over 50% in size
Target sequence (Q6W5P4 whole entry, looked up): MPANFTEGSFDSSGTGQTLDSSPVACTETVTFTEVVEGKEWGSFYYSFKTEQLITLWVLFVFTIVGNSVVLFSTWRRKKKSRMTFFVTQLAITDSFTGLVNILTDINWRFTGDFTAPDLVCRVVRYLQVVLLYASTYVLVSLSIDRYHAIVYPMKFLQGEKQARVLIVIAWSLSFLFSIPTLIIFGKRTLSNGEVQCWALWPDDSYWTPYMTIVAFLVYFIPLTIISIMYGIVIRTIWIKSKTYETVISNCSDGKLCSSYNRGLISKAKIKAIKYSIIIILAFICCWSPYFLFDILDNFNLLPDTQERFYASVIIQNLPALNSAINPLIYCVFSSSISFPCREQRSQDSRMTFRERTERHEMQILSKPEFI
HPGD block – HPGD (human) dehydrogenase inhibition. purified HPGD, NADH fluorescence kinetic, PGE2 substrate. Potency, µM, for inactives: at the highest dose activity change, negative = inhibition, hits mostly inhibitors. 4.3% of 150,000 active. AID 894; active means well fitted inhibition curve with a large enough effect, not every such curve was filed as active; inconclusive means small, poorly fitted or top-dose-only effect, or another doubt; inactive means no such curve, though single readings can be large or run the other way; further: potency means the concentration at half of the fitted maximal effect
Target sequence (P15428 whole entry, looked up): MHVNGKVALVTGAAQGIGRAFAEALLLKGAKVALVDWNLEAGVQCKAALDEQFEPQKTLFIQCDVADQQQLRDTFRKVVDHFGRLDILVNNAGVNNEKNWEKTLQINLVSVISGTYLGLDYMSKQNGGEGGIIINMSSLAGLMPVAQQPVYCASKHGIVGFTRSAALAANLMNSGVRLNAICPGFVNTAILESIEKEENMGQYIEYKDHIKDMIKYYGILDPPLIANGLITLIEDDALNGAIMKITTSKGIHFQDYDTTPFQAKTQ
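20 nM HPGD preincubated 15 min at room temperature with compound in 50 mM Tris-HCl pH 8, 0.01% Tween 20. Started with 1 mM NAD+ and 30 uM prostaglandin E2; NADH fluorescence (360/450 nm) read 5 times over 30-s intervals, last minus first.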
ALDH1A1 inh – inhibitors of human aldehyde dehydrogenase 1A1; AID 1030; 7.3% of 220,000 active; P00352; Purified ALDH1A1, NADH fluorescence, propionaldehyde substrate; Potency, µM (doses to about 75.3 µM), inactives show at the highest dose activity, negative = inhibition, actives largely listed as inhibitors; active means well fitted inhibition curve with a large enough effect, not every such curve was filed as active; inconclusive means small, poorly fitted or top-dose-only effect, or another doubt; inactive means no such curve, though single readings can be large or run the other way;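 further: potency means the concentration at half of the fitted maximal effect; plate controls were no enzyme wells and a reference inhibitor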
IMPase inh – cell-permeable inhibitors of inositol monophosphatase (IMPase); P97697; CHO-M1 cells, IP1 accumulation, HTRF TR-FRET ratio; inhibition (IP1 accumulation), % at 46.1 µM; 120,000 tested, under 10 active; AID 901; active means well fitted curve in the direction sought with a large enough effect in the signal ratio, not every such curve was filed as active; inconclusive means small, poorly fitted or top-dose-only effect, or a change in a side signal; inactive means no such curve, though single readings can be large or run the other way; the % refers to the signal ratio;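 further: cells stimulated with carbachol in lithium chloride buffer; plate controls were DMSO basal wells for no effect and reference inhibitor wells for full effect; higher means more IMPase inhibition seen as more IP1 and lower FRET ratio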
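Cellular IMPase inhibition is scored as a rise in cytosolic IP1, detected by competitive TR-FRET between d2-labelled IP1 and a europium anti-IP1 antibody. M1-expressing CHO cells were stimulated with carbachol for 30 min at 37C, with lithium (50 mM LiCl) present in the buffer.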
IMPase Li cell – membrane-permeable IMPase blocker, potentiated with lithium | CHO-M1 cells, IP1 TR-FRET (IP-One), carbachol + lithium | Potency, µM (highest dose often 59.4 µM), for inactives: at the highest dose activity, negative = IMPase inhibition, usual class: inhibitors | 0.35% of 210,000 active;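 further: IP1 builds up when IMPase is blocked and the TR-FRET signal falls; potency means the concentration at half of the fitted maximal effect; plate controls were basal vehicle for no effect and high inhibitor control for full effect; nearly all actives have a fitted effect of over 50% in size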
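Readout is a homogeneous TR-FRET IP1 immunoassay (Ex 320, Em 665 and 620), where raised cytosolic IP1 lowers signal. Cells were CHO-M1 treated 30 min at 37C with test compounds plus a little lithium; AC50 values came from Hill-equation fitting.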
* = called active by the depositor; ? = inconclusive; · = not tested or not shown; [ ] = remark or other dose. Rows were chosen to be rich in hits. Some 11% of all compounds tested hit in one or more screens of this group. Unless noted, the call rests on the fitted dose curve; in most records, active means well fitted curve in the direction sought with a large enough effect; inconclusive means small, poorly fitted or top-dose-only effect, or another doubt; inactive means no such curve, though single readings can be large; an effect the other way counts as inactive or inconclusive. Unless noted, on the % scale 0 is the no-effect control and ±100 the full control effect.

SMILES	PNC assembly inh	NPSR antagonist	HPGD block	ALDH1A1 inh	IMPase inh	IMPase Li cell
O=C(C1=C[C@@H](C2CCCCC2)C[C@@H](OCc2ccc(CO)cc2)O1)N1CCN(Cc2ccccc2)CC1	·	?	·	?	·	18.3%
COc1ccc(CNC(=O)c2csc(Cc3ccc(Cl)cc3)n2)cc1	-106.0*	-16.9%[46.1 µM]	-11.5%	-5.9%	-2.4	2.9%[38.3 µM]
Cc1ccc(S(=O)(=O)NCCC(=O)OCC(=O)Nc2cccc(S(=O)(=O)NC3=NCCCCC3)c2)cc1	·	5.3%	·	-9.0%	·	-8.2%
Cc1ccc(C2C(C#N)=C(N)SC(N)=C2C#N)o1	18.2	15.6%[46.1 µM]	?	?	-12.6	?
COc1ccc(C(=O)CCNc2cccc(Cl)c2)cc1	-15.6	-14.9%[46.1 µM]	-0.2%	3.16µM*	-3.4	8.1%
CCOC(=O)c1ccc2c(c1)nc(SCC(=O)c1cc3ccccc3o1)n2CC	-0.5	-14.9%[46.1 µM]	-22.2%	?	3.5	0.2%[38.3 µM]
COc1ccc2c(c1)O[C@@H](c1ccc3c(c1)OCO3)[C@H](OC(=O)N[C@H](C)C1CCCCC1)C2=O	·	·	-1.6%	2.8%	·	18.5%
CCC(CC)C(=O)Nc1cccc(C(=O)NCc2ccco2)c1	-115.3*	-8.1%[46.1 µM]	-3.8%	-14.7%	3.2	19.0%[38.3 µM]
O=C(CCS(=O)(=O)c1cccc2nonc12)NCc1ccc(Cl)cc1	·	11.9%	·	8.91µM*	·	9.3%
O=C(CCN1CCN(c2ccccc2)CC1)N/N=C/c1ccc(O)c(O)c1O	·	14.9%	·	3.98µM*	·	23.5%
O=C(O)COc1ccc(/C=N/n2cnc3scc(-c4cccs4)c3c2=O)cc1	27.8	15.4%	-23.0%	7.08µM*	·	-5.2%
O=C(NCc1nc2ccccc2[nH]1)C1=C[C@H](c2ccc3c(c2)OCO3)C[C@H](OCc2ccc(CO)cc2)O1	·	23.3%	·	?	·	15.9%
Cc1cc(/C=N/O)c(C)n1-c1cccc(Cl)c1	·	-0.1%	·	14.1µM*	·	22.4%
Nc1c(-c2cccc([N+](=O)[O-])c2)nc2ccccn12	-20.9	-22.0%	-22.0%	7.51µM*	·	46.4%
Cc1nnc(C)n1/N=C/c1ccccc1	24.3	-5.5%[46.1 µM]	6.2%	0.1%	5.0	-9.8%[38.3 µM]
COC(=O)Cc1c(C)[nH]n(-c2cc(Cl)cc(Cl)c2)c1=O	·	0.5%	·	7.08µM*	·	0.4%
Cc1ccc(C)c(N2C(=N)S/C(=C\c3ccc(-c4ccccc4C(=O)O)o3)C2=O)c1	·	-8.0%	·	?	·	4.0%
CCOc1ccc2[nH]c(=O)c(CN(CCO)C(c3nnnn3C3CCCCC3)C(C)C)cc2c1 (centres undefined)	-9.3	?	-16.5%	12.6µM*	-2.1	-11.2%[38.3 µM]
O=C(O)c1ccc(NC(=O)C2(c3ccccc3)CCCC2)cc1	·	-8.4%	·	·	·	·
O=C(Nc1ccc2nc(-c3ccco3)[nH]c2c1)c1cccs1	325.9	-6.8%[46.1 µM]	?	7.08µM*	8.2	7.7%
Cc1cc(C)nc(NC2=NCC(=O)N2c2ccc3c(c2)OCCO3)n1	-16.6	0.6%[46.1 µM]	-10.8%	3.2%	0.9[1.84 µM]	25.4%[38.3 µM]
CC(C)CC1(C(=O)NCC2CC2)C=CCN1C(=O)c1ccccc1 (centres undefined)	·	·	17.8µM*	25.1µM*	·	9.6%
CC(C)C(=O)NC(c1ccc([N+](=O)[O-])cc1)c1c(O)ccc2ccccc12 (centres undefined)	60.3	?	-13.3%	-12.6%	7.7	29.3%[38.3 µM]
Cc1cc(C)c2nc3s/c(=C/c4ccccc4)c(=O)n3c2c1	?	-6.0%[46.1 µM]	5.01µM*	3.16µM*	5.9	16.6%[38.3 µM]
NC(=O)COC(=O)c1sc2ccccc2c1Cl	·	-6.9%	·	-6.5%	·	-26.7%
SMILES	PNC assembly inh	NPSR antagonist	HPGD block	ALDH1A1 inh	IMPase inh	IMPase Li cell
N#Cc1ccc(CS(=O)(=O)c2nnnn2-c2ccccc2)cc1	·	·	-4.7%	0.794µM*	·	12.6%
O=[N+]([O-])c1cc(Oc2cccnc2)cc([N+](=O)[O-])c1	23.4	25.0%	-9.5%	-1.2%	·	-3.0%
COc1cc([N+](=O)[O-])cc(/C=N/NC(=O)C(C)Nc2cccc(C)c2)c1O (centres undefined)	?	-16.1%[46.1 µM]	-9.3%	-1.4%	1.4	-0.5%
O=C(N/N=C/c1ccco1)c1cc(-c2cccc3ccccc23)n[nH]1	46.6	-28.0%[46.1 µM]	25.1µM*	-4.4%	-1.7	8.6%[38.3 µM]
N#CCCn1c(=S)[nH]c2ccccc21	?	2.6%[46.1 µM]	14.1µM*	?	-0.9	20.2%[38.3 µM]
COc1ccc(C(=O)C2C(c3ccc(-c4ccccc4[N+](=O)[O-])o3)NC(=O)NC2(O)C(F)(F)F)cc1 (centres undefined)	?	-7.5%	-11.1%	12.6µM*	0.8	-4.1%
O=C(CSc1nnc(-c2cccnc2)o1)Nc1ccc(Cl)cc1	·	0.2%	·	-0.5%	·	3.6%
Cc1nn(-c2ccccc2)c(C)c1/C=N/NC(=O)c1cc(C(C)(C)C)[nH]n1	-82.6*	-14.5%[46.1 µM]	-26.7%	?	6.2	40.4%
Cc1cccc(C(=O)NNC(=O)/C=C/C(=O)O)c1	·	8.0%	·	?	·	2.6%
CCN(CC)S(=O)(=O)c1ccc(N2CCOCC2)c(NS(=O)(=O)c2ccc(C)c(C)c2)c1	-4.1	-28.2%	-5.2%	0.891µM*	7.6	-1.1%
COc1ccc(OCCOc2ccc(C)nc2[N+](=O)[O-])cc1	-10.8	12.7%	-24.2%	3.6%	·	-3.8%
CCOc1ccc(/C=N/NC(=O)C(=O)NCc2ccco2)cc1	3.2	-4.5%[46.1 µM]	·	9.3%	-0.1	·
O=C(COC(=O)c1ccc2ncsc2c1)Nc1ncc(Cl)cc1Cl	-95.1*	10.5%	-7.5%	-10.3%	·	0.4%
CC(=O)Nc1ccc(S(=O)(=O)Oc2ccc(C=O)cc2)cc1	44.5	12.9%	-13.2%	28.2µM*	·	-1.7%
Cc1cc(C)c2c3c(sc2n1)C1(CCSCC1)C(C#N)=C(N)O3	-25.3	-7.5%	-17.3%	25.1µM*	2.9	22.9%
c1ccc(-c2nnc3sc(Cc4cccs4)nn23)cc1	221.1	19.2%[46.1 µM]	-25.4%	-35.0%	-0.1	10.7%
Cc1cc(C(=S)N2CCOCC2)c(C)n1-c1ccc(Cl)cc1	7.1	-27.5%	28.2µM*	22.4µM*	·	15.9%
O=C(NNC(=S)NCc1ccco1)c1cccs1	28.1	8.7%[46.1 µM]	·	?	-5.4	·
Cc1ccc(N2C(S)=C(C#N)C(=O)NC2c2ccco2)cc1 (centres undefined)	·	-32.7%	·	?	·	-3.6%
CC(=O)N/C(=C/c1ccc(OS(=O)(=O)c2ccc(C)cc2)cc1)C(=O)NCCCO	·	-23.8%	·	2.24µM*	·	·
CCOc1ccc(NC(=O)Cn2nnc(-c3ccccc3NC(=O)CC)n2)cc1	-84.2*	-28.7%[46.1 µM]	-13.1%	-3.8%	7.1	8.5%[38.3 µM]
CCCC(C(=O)NC1CCCC1)N(Cc1cccs1)C(=O)c1snc(C(N)=O)c1N (centres undefined)	?	-9.4%[46.1 µM]	?	?	-7.3	45.9%[38.3 µM]
